OTUD3 block: blocks human OTUD3 ubiquitin-rhodamine cleavage; AID 1645858; 47,000 tested, 0.7% active; Q5T2D3; purified OTUD3, Ub-rhodamine fluorescence, 2 h; inhibition, % at 25 µM
USP30 inh: blocks human USP30 ubiquitin-rhodamine cleavage; Q70CQ3; purified USP30, Ub-rhodamine cleavage fluorescence; inhibition, % at 25 µM; 47,000 tested, 5.3% active; AID 1645860
USP17 inh: inhibitors of human USP17 deubiquitinase; 47,000 tested, 6.5% active; A8MUK1; purified USP17, Ub-rhodamine cleavage fluorescence, 3 h; inhibition, % at 50 µM; AID 1645855
USP28 inh: inhibitors of human USP28 deubiquitinase; Q96RU2; purified USP28, Ub-rhodamine cleavage fluorescence, 30 min; inhibition, % at 25 µM; 47,000 tested, 3% active
Target sequence (Q96RU2 whole entry, looked up): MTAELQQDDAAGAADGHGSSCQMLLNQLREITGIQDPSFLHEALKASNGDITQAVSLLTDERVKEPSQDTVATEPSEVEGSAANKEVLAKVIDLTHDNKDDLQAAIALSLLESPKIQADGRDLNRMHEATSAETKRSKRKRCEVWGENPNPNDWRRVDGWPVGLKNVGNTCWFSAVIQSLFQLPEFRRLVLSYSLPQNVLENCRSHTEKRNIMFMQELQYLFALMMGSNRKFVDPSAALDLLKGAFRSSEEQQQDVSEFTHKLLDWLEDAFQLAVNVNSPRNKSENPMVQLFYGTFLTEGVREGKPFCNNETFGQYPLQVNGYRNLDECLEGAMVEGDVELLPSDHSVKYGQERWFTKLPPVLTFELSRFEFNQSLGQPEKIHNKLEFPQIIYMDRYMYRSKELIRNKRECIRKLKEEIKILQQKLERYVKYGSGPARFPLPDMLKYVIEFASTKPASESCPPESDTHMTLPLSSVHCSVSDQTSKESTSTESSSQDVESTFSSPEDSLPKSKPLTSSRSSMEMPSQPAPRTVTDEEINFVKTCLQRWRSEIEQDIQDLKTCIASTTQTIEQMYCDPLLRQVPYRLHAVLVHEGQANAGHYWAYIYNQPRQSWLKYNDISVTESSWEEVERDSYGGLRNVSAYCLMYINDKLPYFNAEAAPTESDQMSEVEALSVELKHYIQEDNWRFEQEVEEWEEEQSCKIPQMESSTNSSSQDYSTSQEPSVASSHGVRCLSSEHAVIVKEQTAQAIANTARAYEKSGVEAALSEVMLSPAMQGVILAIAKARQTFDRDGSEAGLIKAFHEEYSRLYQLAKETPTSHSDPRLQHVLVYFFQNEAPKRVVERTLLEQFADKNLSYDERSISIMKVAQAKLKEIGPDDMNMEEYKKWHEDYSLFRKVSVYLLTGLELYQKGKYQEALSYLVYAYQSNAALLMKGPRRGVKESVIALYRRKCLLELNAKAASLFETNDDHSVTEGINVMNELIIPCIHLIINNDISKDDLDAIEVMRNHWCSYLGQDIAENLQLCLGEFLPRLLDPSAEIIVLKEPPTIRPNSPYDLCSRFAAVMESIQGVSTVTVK
Each line names hits and unclear results; the compound was inactive in the other large screens. This is a sample that favours compounds with a hit; in the whole collection about 12% have one here. Cut-off read from the data, not from the text of the source: active = inhibition above about 30%; inactive = the rest.

O=C(Nc1cccc(F)c1)c1cc(-c2ccncc2)n(-c2ccc(F)cc2)n1	none
COc1ccc(CCNc2nc(C)c(-c3ccccc3)s2)cc1OC	none
O=C(NCc1cccc(Cl)c1)c1cnn(-c2ccc(Cl)cc2)c1C1CCNCC1	none
O=C(NCCCN1CCCC1)c1ccc(CS(=O)(=O)c2ccc(Br)cc2)o1	USP17 inh 40
COc1ccc(NC(=O)CSc2ncnc3nc[nH]c23)cc1Cl	none (no result: USP17 inh)
COc1ccccc1OCC(=O)Nc1cccc2ccc(C)nc12	USP30 inh 34, USP17 inh 47
Cc1nc(-c2ccccn2)sc1C(=O)Nc1cccc(C(=O)NC2CC2)c1	none
CC(C)c1nc2sc3c(N(CCO)CCO)ncnc3c2c2c1COC(C)(C)C2	USP30 inh 60
COc1ccccc1NC(=O)Cn1cc(C(=O)c2ccc(C)cc2)c(=O)c2ccccc21	USP17 inh 62.2
COc1ccc2nc(-n3nc(C)c4c3NC(=O)CC4c3c(F)cccc3F)sc2c1 (stereo unspecified)	none
Cc1c(C)n(-c2ccccc2)c2ncn(CC(=O)NCc3ccc(F)cc3)c(=O)c12	USP30 inh 40
COc1ccc(CCNC(=O)C(=O)NCc2ccc(Cl)cc2)cc1OC	USP17 inh 41
O=C(c1ccccc1)c1c(-c2ccccc2)oc2ccc(NS(=O)(=O)c3ccc(Cl)cc3)cc12	none
O=C(Nc1cnn(-c2ncncc2N2CCCCC2)c1)C1CC1	none
Cc1cccc(S(=O)(=O)N2C[C@@H]3C[C@@H](c4nc(C)no4)O[C@@H]3C2)c1	none
CCOc1ccc(NC(=O)CSC2=NC3(CCCC3)Nc3ccccc32)cc1	USP17 inh 30
Cc1cnnn1-c1ccc(C(=O)Nc2cccc(Cl)c2)cc1	USP30 inh 54, USP17 inh 80
Cc1cc(C)cc(NC(=O)Cn2cnc(S(=O)(=O)N3CCCCC3)c2)c1	none
COc1ccc(CNC(=O)c2ccc3nc(NS(C)(=O)=O)sc3c2)cc1OC	none
COc1ccc(NC(=O)Cn2cc(C(=O)c3ccc(Cl)cc3)c(=O)c3cc(F)ccc32)cc1	USP30 inh 39.1, USP17 inh 31.1
O=C(CC1C(=O)N(Cc2cccnc2)c2nc3ccccc3n21)Nc1cccc2ccccc12 (stereo unspecified)	USP17 inh 64
Cc1ccc(CN2CCCn3nc(C(=O)NCc4cccs4)cc3C2=O)cc1	none
COc1cccc(NC(=O)c2ccc(-c3nc4cccnc4n(C4CCCC4)c3=O)cc2)c1	none
O=C(Cn1c(CSc2ccccc2)nc2ccccc21)Nc1ccccc1F	USP28 inh 65
Cc1ccc(NC(=O)Cn2c(-c3nc(C)no3)cccc2=O)c(C)c1	none (no result: USP17 inh)
O=C(c1cccnc1)c1c(N2CCOCC2)[nH]c(=O)c2ccccc12	USP17 inh 37 (no result: USP30 inh, USP28 inh)
CC(C)=CCc1ccc2cc[nH]c2c1	none
Cc1cc(C)n2ncc(C(=O)NCCc3ccc(Cl)cc3)c2n1	USP28 inh 30.1
CCn1c(CNc2ccc(C)cc2)nnc1SCC(=O)Nc1ccc(C(=O)OC)cc1	USP28 inh 42
Cc1nc2ccccc2n1CC(=O)OCc1cccc(Cl)c1	none
CCc1nccn1Cc1noc(-c2ccc3c(c2)OCO3)n1	USP28 inh 48
CC(=O)c1cc(-c2ccc(F)cc2)n(CC(=O)Nc2cccc(C)c2C)c1C	OTUD3 block 35, USP30 inh 73, USP17 inh 52
Cc1ccc(Cn2c(SCc3ccccc3C#N)nc3ccccc3c2=O)cc1	none (no result: USP17 inh)
CCCc1nc2c(c(=O)n1CC(=O)NCC1CCCO1)CCN(Cc1ccccc1)C2 (stereo unspecified)	none
Cc1ccc(-c2nc(NC(=O)Nc3ccc(C(F)(F)F)cc3)sc2C)cc1Cl	USP17 inh 33
CCC(C)[C@H](NC(=O)[C@H](C(C)C)N1C(=O)N2CCc3c([nH]c4ccccc34)[C@@]2(C)C1=O)C(=O)NC1CCCC1 (stereo partly specified)	USP30 inh 32
COc1ccc(-n2c(SCC(=O)Nc3cc(Cl)ccc3C(=O)O)nc3ccccc3c2=O)cc1Cl	USP17 inh 93 (no result: USP30 inh, USP28 inh)
CCCC(=O)N1CCC2(CC1)NC(=O)N(CCc1ccccc1)C2=O	none
Cc1ccc(N2C(=O)N(CC(=O)Nc3ccccc3C#N)C(=O)C2C)cc1 (stereo unspecified)	none (no result: USP30 inh, USP28 inh)
O=C(CCCC(=O)N(c1ccc2c(c1)OCCO2)C(C(=O)NC1CCCCC1)c1ccc(F)cc1)Nc1ccccn1 (stereo unspecified)	USP30 inh 45, USP17 inh 34
O=C(O)c1nccnc1C(=O)N1CCc2ccccc2C1	USP17 inh 78, USP28 inh 46
COc1ccc(NC(=O)c2ccc(COc3ccc(F)cc3)o2)cc1OC	none
COCC(=O)Nc1ccc2c(c1)OCC(C)(C)C(=O)N2C	none
CC1(CO)C[C@@H](O)C[C@@]2(C)C1[C@H](O)C[C@@]13CC4[C@@H](CC12)[C@@]4(C)C3 (stereo partly specified)	none
Cc1cc(=O)n(CC(=O)NCc2ccccc2F)c2c1c(C)nn2-c1ccccc1	USP30 inh 33, USP17 inh 62
CC(C)c1ccc(-n2c(=O)c3ccccc3c3ccccc3c2=O)cc1	USP30 inh 35.0
Cc1cc2cc(CNC(=O)Cc3ccc([N+](=O)[O-])cc3)ccc2[nH]1	USP17 inh 37
Cc1nc(-c2noc3ccc(C(=O)Nc4cccnc4)cc23)cs1	USP30 inh 72
Oc1ccc2ccccc2c1CN1CCN(c2ncccn2)CC1	USP17 inh 36 (no result: USP30 inh, USP28 inh)
COc1ccc(-c2ccc(C#N)c(SCc3cc4c(cc3Cl)OCO4)n2)cc1	USP17 inh 43
CC(C)(C)c1cc(CCC(=O)Nc2c3c(nc4c2CCC4)CCCC3)cc(C(C)(C)C)c1O	USP30 inh 77, USP28 inh 34
Cc1ccc(C)c(NC(=O)Cn2ccc3ccn(C)c3c2=O)c1	USP17 inh 46
Cc1ccccc1C(=O)N1CCC(N2CCN(c3ccc(F)cc3)CC2)CC1	none
CCCCN(CC)c1ncnc2c1sc1nc(-c3ccccc3)c3c(c12)CC(C)(C)OC3	none
c1ccc2oc(-c3cn[nH]c3)nc2c1	USP30 inh 31
O=S(=O)(c1ccccc1)N1CCCCC1c1nnc(-c2cccnc2)o1 (stereo unspecified)	none
Cn1nc(C(=O)Nc2ccccc2)c2c1CCN(C(=O)Nc1cccc(C(F)(F)F)c1)C2	none
COc1ccc(CCNC(=O)CCCCn2c(=O)c3ccccc3n(Cc3cccc(Cl)c3)c2=O)cc1OC	USP30 inh 53, USP17 inh 34
CCc1noc(-c2ccc(=O)n(CC(=O)Nc3ccccc3)c2)n1	USP30 inh 37.7
O=C(CSc1nnc(NC(=O)c2ccc([N+](=O)[O-])cc2)s1)Nc1ccc(Br)cc1	USP30 inh 33
Cc1cn2nnc(C(=O)Nc3ccc(OC(F)(F)F)cc3)c2c(=O)[nH]1	USP30 inh 54, USP17 inh 51
O=C(c1cc(C2CC2)on1)N1CCc2ccccc2C1	none
O=C(COC(=O)c1cc(=O)[nH]c2ccccc12)c1ccc(Cl)cc1	none
